# Source: PubChem BioAssay (National Center for Advancing Translational Sciences (NCATS))
# A selection: hits, their analogues and other compounds. The true share with any hit is near 0.99%.
# AmpC detergent: inhibitors of E. coli AmpC beta-lactamase with detergent. P00811. AmpC hydrolysis of nitrocefin, absorbance 480 nm, 0.01% Triton. Potency, µM (series often up to 114 µM), usual class: inhibitors. 0.041% of 370,000 active. AID 485294; also: nearly all actives have a fitted effect of over 25% in size
# Target sequence (P00811 whole entry, looked up): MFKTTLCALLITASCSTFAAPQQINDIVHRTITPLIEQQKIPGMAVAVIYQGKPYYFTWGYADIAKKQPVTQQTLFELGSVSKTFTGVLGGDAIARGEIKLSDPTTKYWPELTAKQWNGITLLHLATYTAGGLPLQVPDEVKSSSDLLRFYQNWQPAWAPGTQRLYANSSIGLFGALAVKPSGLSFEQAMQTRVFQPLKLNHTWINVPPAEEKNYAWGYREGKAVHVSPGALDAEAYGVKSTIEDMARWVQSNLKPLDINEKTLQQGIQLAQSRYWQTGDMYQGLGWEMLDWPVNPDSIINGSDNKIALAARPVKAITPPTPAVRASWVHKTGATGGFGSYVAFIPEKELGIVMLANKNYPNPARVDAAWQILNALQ
#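 AmpC (5.3 nM in the dispensed reagent) in 20 mM phosphate pH 7.0 with 0.01% (detergent screen) or 0.0001% Triton X-100 was preincubated with compounds for 15 min at room temperature. Nitrocefin was then added from an 800 uM solution, and hydrolysis was followed at 480 nm.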
# SARS PLpro yeast: inhibitors of SARS-CoV papain-like protease in yeast | S. cerevisiae expressing SARS-CoV PLpro, growth rescue | Potency, µM (top dose mostly 32.9 µM), actives largely listed as activators | 0.19% of 330,000 active | AID 485353; calls by dose curve; also: nearly all actives have a fitted effect of over 55% in size
# NS1 inh: blocks influenza NS1 protein function. Potency, µM (titrated, usually from 46.1 µM). 0.4% of 270,000 active. AID 2326; calls by dose curve; also: actives are rising curves; nearly all actives have a fitted effect of over 50% in size
#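 Compounds were scored for reversing the slow growth caused by influenza A NS1 in S. cerevisiae, measured by optical density at 600 nm. Assay medium contained 2% galactose at pH 6.0; NS1-free yeast of the same strain were the positive control.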
# AMA1-RON2 inh: AMA1-RON2 (P. falciparum) interaction inhibition; AlphaScreen AMA1-biotinylated RON2 peptide binding; Potency, µM (top dose mostly 58.2 µM), actives largely listed as inhibitors; 0.2% of 360,000 active; AID 720542; also: nearly all actives have a fitted effect of over 45% in size
#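 AMA1 (3D7) with his tag at 25 nM final met compounds first, then biotinylated RON2 peptide at 25 nM; detection used donor plus acceptor beads, 10 µg/mL apiece, read by AlphaScreen after 30 min at room temperature.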
# AmpC no deterg: inhibitors of E. coli AmpC beta-lactamase without detergent; 0.52% of 330,000 active; Potency, µM (highest dose often 57.1 µM), usual class: inhibitors; AID 485341; P00811; AmpC nitrocefin hydrolysis, absorbance 480 nm, 0.0001% Triton; also: nearly all actives have a fitted effect of over 20% in size
#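 AmpC (5.3 nM in the dispensed reagent) in 20 mM phosphate pH 7.0 with 0.01% (detergent screen) or 0.0001% Triton X-100 was preincubated with compounds for 15 min at room temperature. Nitrocefin was then added from an 800 uM solution, and hydrolysis was followed at 480 nm.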
# Numbers stand for hits; 0 = inactive; ? = inconclusive; - = not tested or not shown. Unless noted, calls follow the shape of the dose curve; as a rule, active = well fitted curve in the direction sought with a large enough effect; inconclusive = small, poorly fitted or top-dose-only effect, or another doubt; inactive = no such curve, though single readings can be large; an effect the other way counts as inactive or inconclusive.
SMILES,AmpC detergent,SARS PLpro yeast,NS1 inh,AMA1-RON2 inh,AmpC no deterg
NC(N)=NS(=O)(=O)c1ccc(NC(=S)NC(=O)Cc2ccc(Cl)cc2)cc1,?,0,0,0,10µM
Cc1cccc(-c2noc(-c3ccc(NC4CCCC4)c([N+](=O)[O-])c3)n2)c1,0,-,-,-,-
COc1ccc(-c2nnc(SCC(=O)Nc3ccc(Cl)cc3)s2)cc1,0,-,-,-,-
O=C1C(NS(=O)(=O)c2ccccc2)=C(N2CCN(c3ccc(F)cc3)CC2)C(=O)c2ccccc21,0,0,0,18µM,0
Nc1ccccc1Nc1cc(-c2ccccc2)[nH]n1,0,0,0,0,1.1µM
O=C(COc1ccccc1Cl)Nc1ccc(Cl)c(-c2nc3ccccc3o2)c1,0,-,-,-,-
CC1=CC(=O)C(Sc2ccc(C)cc2)=CC1=O,-,-,-,13µM,-
COc1ccc(N=C(N(C)C)P(=O)(N(C)C)N(C)C)cc1,?,0,0,0,28µM
O=[N+]([O-])c1ccccc1N/N=C1\CC2CC=CC12 (stereo not given),0,0,-,20µM,0
Cc1csc(SCC(=O)Nc2cccc3nsnc23)n1,0,0,0,0,0.22µM
CCOC(=O)c1cccc(NC(=O)CCS(=O)(=O)c2ccc3c(c2)CC(=O)N3C)c1,0,-,-,-,-
O=C(Nc1nc2ccccc2n1CCN1CCOCC1)c1ccccc1,?,0,0,0,0
O=C(OCC(=O)C12CC3CC(CC(C3)C1)C2)c1ccc(O)cc1,-,0,-,0,0
CN(C)c1ccc(/C=c2\sc3nc(-c4ccccc4)nn3c2=O)cc1,0,0,0,-,0
O=C(c1cc(-c2ccc(Br)cc2)n[nH]1)N1CCN(S(=O)(=O)c2ccc(Br)s2)CC1,0,-,-,-,-
COc1cc(OC)c2c(-c3ccccc3)cc(=O)oc2c1C(CCN1CCCCC1)c1ccc(N(C)C)cc1 (stereo not given),0,0,0,25µM,0
CCCOc1ccccc1NC(=O)CC1Nc2ccccc2NC1=O (stereo not given),0,0,0,0,18µM
Oc1cc(O)cc(/C=C/c2ccc(O)c(O)c2)c1,0,-,0,7.1µM,0
Cc1c(C(=O)Nc2cccc(C(F)(F)F)c2)oc2ccc(S(=O)(=O)N3CCC4(CC3)OCCO4)cc12,0,-,-,-,-
O=C(O)c1ccccc1-c1noc(-c2ccccc2F)n1,0,0,-,-,0
C#CCn1cc(/C=N/NC(=O)c2cc3ccccc3o2)c2ccccc21,?,0,0,0,28µM
O=c1c2sc3ccccc3c2n(Cc2cccc(C(F)(F)F)c2)c(=O)n1Cc1ccc(F)cc1,0,-,-,-,-
Cn1cccc1C(=O)NC(=O)COC(=O)c1ccc(S(C)(=O)=O)cc1,-,0,-,0,0
CCCn1c(=O)c2sccc2n2c(CCCC(=O)N3CCN(c4cccc(C)c4C)CC3)nnc12,0,-,-,-,-
COc1ccc(NC(=O)C2CC(=O)N/C(=N/N=C/c3ccccc3)S2)cc1 (stereo not given),0,0,0,0,0
SMILES,AmpC detergent,SARS PLpro yeast,NS1 inh,AMA1-RON2 inh,AmpC no deterg
CN(C)c1ccc(C=c2c3cc(O)ccc3n3c2cc(-c2ccccc2)[n+]3C)cc1,-,-,-,14.1µM,-
CCN(CC)C(=O)CSc1nc2c(sc(=S)n2Cc2ccco2)c(=O)n1-c1ccccc1,?,0,0,0,0
O=C1/C(=C\c2cccs2)N=C(c2cccs2)N1Nc1ccccc1,0,0,0,0,0
O=c1[nH]c(=S)n(Cc2ccco2)c(O)c1C=NCc1cccs1,0,0,0,0,18µM
O=S(=O)(NCC(c1ccco1)S(=O)(=O)c1cccs1)c1ccc(F)c(C(F)(F)F)c1 (stereo not given),0,-,-,-,-
CCCOC(=O)C1C2C=CC3(CN(c4ccc(Cl)c(F)c4)C(=O)C13)O2 (stereo not given),0,0,0,0,7.1µM
O=[N+]([O-])c1ccccc1/C=C/C=N/N1CCCCC1,0,0,0,10µM,0
CCc1ccccc1N1C(=O)N(Cc2ccc(C#N)cc2)c2ccccc2S1(=O)=O,0,-,-,-,-
COCCCN(C(=S)NC(=O)c1ccc(Br)cc1)c1c(N)n(Cc2ccccc2)c(=O)[nH]c1=O,0,0,-,0,5.62µM
CCOc1ccc(NC(=O)CCc2nc3cccnc3n2-c2ccccc2)cc1,0,-,-,-,-
Cc1nn2c(-c3cccc(NC(=O)c4ccc(Cl)cc4)c3)nnc2c2ccccc12,0,-,-,-,-
Oc1c(CN2CCN(c3ccccn3)CC2)cc(Cl)c2cccnc12,0,0,0,?,0
O=C(CSc1nc2c(sc3ccccc32)c(=O)n1CCCC(=O)NC1CCCC1)Nc1ccc(F)cc1,0,-,-,-,-
O=C(Nc1ccc(-c2csc(Nc3ccccc3)n2)cc1)c1cccc(C(F)(F)F)c1,0,0,0,0,3.5µM
COc1cc([N+](=O)[O-])cc(/C=N/NC(=O)c2ccc(NC(=O)c3ccc(C)cc3)cc2)c1O,0,0,0,0,0
O=C(NCC(c1cccnc1)N1CCN(c2ccc(F)cc2)CC1)C1CCCCC1 (stereo not given),0,0,0,0,0
O=C(NCC1CCCCC1)c1cc2ccccc2cc1O,0,0,0,0,14µM
Cc1ccc(O)c(C(=O)CC(=O)c2cccc(F)c2)c1,0,0,0,0,20µM
COc1ccccc1-c1cn[nH]c1-c1ccc(OCc2ccc(F)cc2)cc1O,0,0,0,0,7.1µM
COc1ccc(/C=N/NC(=S)Nc2ccccc2)cc1COc1ccc(F)cc1F,0,0,0,0,18µM
COc1cccc(C2C(C(=O)c3cc4ccccc4o3)=C(O)C(=O)N2c2cc(C)on2)c1OC (stereo not given),0,0,?,0,0
SC(COCc1ccccc1)CN1CCN(Cc2ccc3c(c2)OCO3)CC1 (stereo not given),0,0,0,25µM,0
O=C(NCc1ccccc1)c1ccc(CS(=O)(=O)c2c(Cl)cccc2Cl)o1,0,-,-,-,-
COC(=O)C1=C(C)NC(=O)C1(NC(=O)c1ccc(Cl)cc1)C(F)(F)F (stereo not given),0,-,-,-,-
Cc1sc2nc(COC(=O)c3ccc(O)cc3)[nH]c(=O)c2c1C,0,0,0,0,14µM
SMILES,AmpC detergent,SARS PLpro yeast,NS1 inh,AMA1-RON2 inh,AmpC no deterg
CN(C)S(=O)(=O)c1ccc2c(c1)N(CC(=O)Nc1ccc(F)cc1)C(=O)CS2,0,-,-,-,-
Oc1ccc(/C=N/Nc2nccnc2Cl)c(O)c1,0,3.2µM,0,0,0
O=C(O)[C@@H]1Cc2c([nH]c3ccccc23)[C@@H](CCCCO)N1,-,-,0,-,-
CC(=O)Nc1ccc(S(=O)(=O)N2CCN(CCC#N)CC2)cc1,?,0,0,0,45µM
CN(C1=C(N2CCCCC2)C(=O)c2ccccc2C1=O)c1ccccc1,0,?,0,9.5µM,0
COc1ccc(Cl)cc1NC(=O)c1cnc2sccn2c1=O,?,0,0,0,3.5µM
CCOC(=O)SC1=N/C(=C\c2ccc(N(C)C)cc2)C(=O)S1,0,0,0,?,0
CC(C)CCNC(=O)c1ccc2nc(Cc3ccccc3)oc2c1,0,-,-,-,-
Cc1cccc(NC(=O)CCCCCN2C(=O)c3ccccc3C2=O)n1,0,0,0,0,7.1µM
CCN(Cc1ccccc1)c1ccc(N=Nc2nn(C)c(C)c2[N+](=O)[O-])cc1,?,0,?,10µM,0
O=[N+]([O-])c1ccccc1/C=N\N1CCN(c2ccccc2)CC1,0,0,0,22µM,0
CCOC(=O)c1c(NC(=O)C(C)OC(=O)C2=COCCO2)sc2c1CCCC2 (stereo not given),0,0,-,0,0
